PubChem BioAssay (NCI)
Compounds without any hit were thinned out: in the full panel of roughly 79,000, 15% have a hit. Calls of active or inactive are those of the source. No stated cut-off is given here; in the data, active means growth inhibition above about 70%; inactive means the rest.

Columns and labels:
[1] = NCI Yeast Anticancer Drug Screen. Data for the rad50 strain (AID 155);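 further: 0% = growth of vehicle-only cultures of the same strain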; settings: S. cerevisiae rad50 strain growth inhibition, hits give high values
In short: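 Vehicle-treated cultures provide the reference for the growth inhibition reported for compound-exposed, repair-deficient yeast.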

[2] = NCI Yeast Anticancer Drug Screen. Data for the mec2-1 strain (AID 157); settings: S. cerevisiae mec2-1 strain, hits give high values
In short: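 Using mec2-1 yeast: add compound, measure growth, express inhibition versus vehicle-treated cultures.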

[3] = NCI Yeast Anticancer Drug Screen. Data for the sgs1 mgt1 strain (AID 161);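 further: 0% = growth of cultures given vehicle only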; settings: S. cerevisiae sgs1 mgt1 strain, hits give high values
In short: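 Growth of a repair-deficient yeast mutant was monitored after compound treatment and expressed as inhibition relative to vehicle-treated cultures.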

[4] = NCI Yeast Anticancer Drug Screen. Data for the cln2 rad14 strain (AID 165);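 further: 0% = growth equal to vehicle treated cultures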; settings: S. cerevisiae cln2 rad14 strain, hits give high values
In short: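 Yeast strain cln2 rad14, bearing defects in cell cycle control and DNA repair, serves as the test system; values reflect growth inhibition compared with vehicle.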

[5] = NCI Yeast Anticancer Drug Screen. Data for the bub3 strain (AID 167); settings: S. cerevisiae bub3 mutant strain, hits give high values
In short: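 Mutant yeast screening strain plus compound; vehicle-treated cultures serve as the 0% inhibition reference.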

[6] = NCI Yeast Anticancer Drug Screen. Data for the mlh1 rad18 strain (AID 175); settings: S. cerevisiae mlh1 rad18 strain growth inhibition, hits give high values
In short: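 Steps: expose repair-defective yeast to compound; measure growth; express inhibition against vehicle-treated controls.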

[7] = at 5.0 µM (retest, dose inferred, filed as 0.5)
[8] = at 50.0 µM (retest, dose inferred, filed as 5.0)

Measured: growth inhibition

CCOc1ccccc1/C=C1\C=Nc2ccccc21
inactive: [1]; [7] 6% | [1]; [8] -16% | [1]; at 50.0 µM 11.8% | [2]; [7] -16% | [2]; [8] 8% | [2]; at 50.0 µM 16.1% | [3]; [7] -6% | [3]; [8] 0% | [3]; at 50.0 µM 16.2% | [4]; [7] 25% | [4]; [8] 16% | [4]; at 50.0 µM 7.65% | [5]; [7] 8% | [5]; [8] 15% | [5]; at 50.0 µM 24.7% | [6]; [7] -10% | [6]; [8] -17% | [6]; at 50.0 µM 6.35%

Clc1ccc([I+]c2cccs2)cc1
inactive: [1]; [7] 37% | [2]; [7] 51% | [3]; [7] 45% | [3]; at 50.0 µM 8.95% | [4]; [7] 33% | [5]; [7] 66%
active: [1]; [8] 97% | [1]; at 50.0 µM 98% | [2]; [8] 99% | [2]; at 50.0 µM 98.7% | [3]; [8] 98% | [4]; [8] 97% | [4]; at 50.0 µM 97.7% | [5]; [8] 97% | [5]; at 50.0 µM 98% | [6]; [7] 72% | [6]; [8] 98% | [6]; at 50.0 µM 99%

CCCCCCCCCCCCCCCCn1cc(C(O)CN(C)C)c2ccccc21 (centres undefined)
active: [1]; [8] 98% | [2]; [8] 99% | [2]; at 50.0 µM 99.1% | [3]; [8] 98% | [4]; [8] 89% | [4]; at 50.0 µM 98.3% | [5]; [8] 98% | [6]; [8] 98% | [6]; at 50.0 µM 94.9%
inactive: [1]; [7] -4% | [1]; at 50.0 µM 32.2% | [2]; [7] -1% | [3]; [7] -1% | [3]; at 50.0 µM 49.5% | [4]; [7] -3% | [5]; [7] -4% | [5]; at 50.0 µM 39.6% | [6]; [7] -2%
